Reference: the supplement of paper PMC9262897, “Low-cost anti-mycobacterial drug discovery using engineered E. coli” (Nature Communications, 2022)
Structures can show the parent of a compound that is named as a salt. ± gives the standard deviation of the averaged measurements.

How the values were obtained:
Assay in all cases: growth (OD600 after 10 h); higher = more growth (less inhibition)
[1] = system: E. coli TESEC Alr+ wild-type control; settings: compound 0.1 mM; raw OD600 reference: median of DMSO wells 0.241, cell-free background 0.041
Experimental: (§1)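 TESEC Mtb Alr E. coli, or the Alr+ wild-type control, in 384-well plates with Prestwick library compounds at 0.1 mM and 1% DMSO, across arabinose induction levels of 1E3 to 1E7 nM. Growth is read as OD600 after 10 h at 37 °C in triplicate biological replicates.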

E. coli TESEC Mtb Alr [2] = settings: compound 0.1 mM
Experimental: as §1

E. coli TESEC Mtb Asd = settings: compound 0.1 mM
Experimental: (§2)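 TESEC E. coli strains in which the native enzyme is deleted and replaced by arabinose-inducible Mtb Asd, DapB, CysH or TrpD, each grown in its selective medium. Strains were screened against the Prestwick library at 0.1 mM and 1% DMSO in 384-well format at low and high arabinose induction. Growth is read as OD600 after 10 h in triplicate.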

E. coli TESEC Mtb DapB = settings: compound 0.1 mM
Experimental: as §2

[3] = system: E. coli TESEC Alr+ wild-type control; settings: compound 0.1 mM; raw OD600 reference: median of DMSO wells 0.49, cell-free background 0.052
Experimental: (§3)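 TESEC Mtb Alr E. coli (ΔaraC ΔtolC ΔentC Δalr ΔdadX, arabinose-inducible Mtb Alr) or the Alr+ wild-type control strain, grown in defined M9-fructose medium without D-alanine in 96-well plates with Prestwick library compounds at 0.1 mM and 1% DMSO. Low Alr induction is 0.1 µM arabinose and high induction is 10 mM arabinose.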

E. coli TESEC Mtb Alr [4] = settings: compound 0.1 mM; remark: listed apart in the source
Experimental: as §3

[5] = arabinose 1000 nM, raw OD600 reference: median of DMSO wells 0.294, cell-free background 0.041
[6] = arabinose 10000 nM, raw OD600 reference: median of DMSO wells 0.264, cell-free background 0.041
[7] = arabinose 100000 nM, raw OD600 reference: median of DMSO wells 0.201, cell-free background 0.041
[8] = arabinose 1000000 nM, raw OD600 reference: median of DMSO wells 0.193, cell-free background 0.041
[9] = arabinose 10000000 nM, raw OD600 reference: median of DMSO wells 0.146, cell-free background 0.041
[10] = arabinose induction (level): High, raw OD600 reference: median of DMSO wells 0.331, cell-free background 0.041
[11] = arabinose induction (level): Low, raw OD600 reference: median of DMSO wells 0.417, cell-free background 0.041
[12] = arabinose induction (level): High, raw OD600 reference: median of DMSO wells […], cell-free background 0.041
[13] = arabinose induction (level): Low, raw OD600 reference: median of DMSO wells 0.227, cell-free background 0.041
[14] = arabinose 100 nM, raw OD600 reference: median of DMSO wells 0.413, cell-free background 0.052
[15] = arabinose 10000000 nM, raw OD600 reference: median of DMSO wells […], cell-free background 0.052

| Structure (SMILES) | growth [1] | growth (E. coli TESEC Mtb Alr [2]; [5]) | growth (E. coli TESEC Mtb Alr [2]; [6]) | growth (E. coli TESEC Mtb Alr [2]; [7]) | growth (E. coli TESEC Mtb Alr [2]; [8]) | growth (E. coli TESEC Mtb Alr [2]; [9]) | growth (E. coli TESEC Mtb Asd; [10]) | growth (E. coli TESEC Mtb Asd; [11]) | growth (E. coli TESEC Mtb DapB; [12]) | growth (E. coli TESEC Mtb DapB; [13]) | growth [3] | growth (E. coli TESEC Mtb Alr [4]; [14]) | growth (E. coli TESEC Mtb Alr [4]; [15]) |
| --- | --- | --- | --- | --- | --- | --- | --- | --- | --- | --- | --- | --- | --- |
| O=C(CCCCC(=O)Nc1c(I)cc(I)c(C(=O)O)c1I)Nc1c(I)cc(I)c(C(=O)O)c1I [Iodipamide] | 0.249 ± 0.012 | 0.298 ± 0.0095 | 0.245 ± 0.0068 | 0.191 ± 0.0062 | 0.17 ± 0.0029 | 0.143 ± 0.0046 | 0.436 ± 0.022 | 0.452 ± 0.049 | 0.213 ± 0.0095 | 0.239 ± 0.03 | 0.527 ± 0.092 | 0.407 ± 0.013 | 0.346 ± 0.014 |
| CC1(C)O[C@@H]2C[C@H]3[C@@H]4CCC5=CC(=O)CC[C@]5(C)[C@@]4(F)[C@@H](O)C[C@]3(C)[C@]2(C(=O)CCl)O1 [Halcinonide] | 0.215 ± 0.022 | 0.283 ± 0.011 | 0.2593 ± 0.0019 | 0.181 ± 0.027 | 0.123 ± 0.0028 | 0.152 ± 0.014 | 0.258 ± 0.052 | 0.36 ± 0.049 | 0.188 ± 0.003 | 0.22 ± 0.0073 | 0.442 ± 0.032 | 0.413 ± 0.021 | 0.256 ± 0.019 |
| Cn1c(=O)c2nc[nH]c2n(C)c1=O [Theophylline monohydrate] | 0.263 ± 0.0048 | 0.328 ± 0.018 | 0.283 ± 0.013 | 0.21 ± 0.027 | 0.189 ± 0.0034 | 0.158 ± 0.0078 | 0.4904 ± 0.0049 | 0.455 ± 0.0057 | 0.197 ± 0.014 | 0.241 ± 0.044 | 0.461 ± 0.014 | 0.406 ± 0.016 | 0.338 ± 0.01 |
| Cc1ccccc1C(OCCN(C)C)c1ccccc1 (stereo not drawn) [Orphenadrine hydrochloride] | 0.208 ± 0.013 | 0.26 ± 0.024 | 0.266 ± 0.015 | 0.189 ± 0.0084 | 0.148 ± 0.0039 | 0.159 ± 0.0037 | 0.18 ± 0.015 | 0.383 ± 0.063 | 0.19 ± 0.0094 | 0.241 ± 0.021 | 0.463 ± 0.043 | 0.412 ± 0.013 | 0.321 ± 0.029 |
| CCCCc1ccc2[nH]c(NC(=O)OC)nc2c1 [Parbendazole] | 0.244 ± 0.01 | 0.307 ± 0.0063 | 0.277 ± 0.0036 | 0.213 ± 0.034 | 0.206 ± 0.0056 | 0.156 ± 0.0051 | 0.279 ± 0.015 | 0.435 ± 0.0069 | 0.208 ± 0.0058 | 0.279 ± 0.031 | 0.496 ± 0.038 | 0.4255 ± 0.003 | 0.374 ± 0.045 |
| OCCOCCN1CCN(C(c2ccccc2)c2ccc(Cl)cc2)CC1 (stereo not drawn) [Hydroxyzine dihydrochloride] | 0.142 ± 0.0048 | 0.202 ± 0.0073 | 0.243 ± 0.004 | 0.171 ± 0.0032 | 0.11 ± 0.0035 | 0.1214 ± 0.0011 | 0.164 ± 0.0026 | 0.27 ± 0.013 | 0.182 ± 0.011 | 0.239 ± 0.048 | 0.45 ± 0.02 | 0.421 ± 0.009 | 0.219 ± 0.011 |
